Compound activity deposited in PubChem BioAssay by National Center for Advancing Translational Sciences (NCATS).
Pf growth 48h – Primary qHTS for delayed death inhibitors of the malarial parasite plastid, 48 hour incubation. P. falciparum luciferase growth in erythrocytes, 48 h. Potency, µM (series often up to 28.7 µM), most hits filed as inhibitors. 310,000 compounds, 5.9% hits
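Luminescence readout; reporter = integrated firefly luciferase in P. falciparum. RBC culture at 2% hematocrit, 0.1% parasitemia final, 37 C/5% CO2; decreased signal taken as growth inhibition.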
CHX counter – Cycloheximide Counterscreen for Small Molecule Inhibitors of Shiga Toxin; AID 2314, 2010; 300,000 compounds, 12% hits; max response, %; cell reporter, cycloheximide protein synthesis inhibition counterscreen; in the data active = max response mostly above about 13%, no sharp cut-off; inactive = mostly below about 14%; note: read at 38.3 µM for the half of the compounds with a filed dose
Pf growth 96h – Primary qHTS for delayed death inhibitors of the malarial parasite plastid, 96 hour incubation; P. falciparum luciferase reporter growth, 96 h; Potency, µM (titrated, usually from 28.7 µM), most hits filed as inhibitors; 320,000 compounds, 6.9% hits; AID 504834, 2011
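P. falciparum expressing integrated firefly luciferase, in erythrocytes at 2% hematocrit, 0.05% parasitemia, incubated with compounds 96 h at 37 C, 5% CO2. Growth inhibition read as loss of luminescence; two-generation exposure targets delayed-death apicoplast inhibitors.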
Shiga toxin inh – A qHTS for Small Molecule Inhibitors of Shiga Toxin; 290,000 compounds, 9.2% hits; Vero cells, Shiga toxin protein synthesis inhibition reporter; inhibition, % at 38.7 µM; in the data active = inhibition mostly above about 28%, no sharp cut-off; inactive = mostly below about 43%
Hits are given with their value; n = inactive; u = inconclusive; x = no result given; ! = a repeat was not active; [ ] = another dose, or the depositor's remark. Sampled rows, rich in hits. Any-hit rate of the full collection: about 21%. Unless noted, calls come from the whole dose curve; as a rule, active = well fitted inhibition curve with a large enough effect; inconclusive = small, poorly fitted or top-dose-only effect, or another doubt; inactive = no such curve, though single readings can be large or run the other way.

SMILES | Pf growth 48h | CHX counter | Pf growth 96h | Shiga toxin inh
CC1=C(C)CC2(SC1)C(=O)N(c1ccccc1)N=C2N (stereo not drawn) | n | 23 | n | 48
CCC1(CC)NC(=O)N(CC(=O)OCC(=O)c2ccccc2OC)C1=O | n | x | n | x
CCCCN1Cc2c(nc3cc(-c4ccco4)[nH]n3c2=O)C1=O | n | n | n | n
CC1CC1C(=O)Nc1nc(-c2ccc(Cl)s2)cs1 (stereo not drawn) | n | 38 | n | 131
O=C(Nc1nc(-c2cc(Cl)sc2Cl)cs1)c1cccs1 | u | 11 | n | n
Cc1ccc(-c2nn(-c3ccccc3)cc2C(=O)NCCCN2CCOCC2)cc1 | n | 16 | n | n
COc1ccccc1CCNC(=O)C(=O)NCC1OCCN1C(=O)c1ccc(Cl)cc1 (stereo not drawn) | u | n | n | n
Oc1ccc(/C=N/NC(=S)N/N=C/c2ccc(O)cc2)cc1 | n | 40.3 | n | 61.9
S=c1[nH]c(-c2ccccc2)cn1/N=C/c1ccccc1Br | u | 27 | u | n
COC(=O)/C=C/c1cccc([C@H]2[C@@H]3C=CC[C@@H](C)[C@@H]3C(=O)N2Cc2ccccc2)c1 | x | n | x | n
CNC1CCCN(c2c(F)cc3c(=O)c(C(=O)O)cn(C4CC4)c3c2OC)C1 (stereo not drawn) | 4.8µM | x | 4.3µM | x
CC(C(=O)Nc1cccc([N+](=O)[O-])c1)[n+]1ccccc1 (stereo not drawn) | n | n | n | n
Cn1cccc1-c1cc(C(=O)N/N=C/c2ccccc2Cl)[nH]n1 | n | 20 | n | 80
CCCN1C(=O)c2ccccc2NC1c1ccc(Cl)cc1 (stereo not drawn) | 13µM | n | n | n
CCc1noc(C)c1C(=O)NC1CCCc2c1cnn2-c1ccc(C(C)(C)C)cc1 (stereo not drawn) | n | n | n | n
Nc1c2c(nc3ccccc13)CCCC2=O | n | 17 | n | n
O=C(O)c1nn(CCSc2ccccc2F)c(=O)c2ccccc12 | n | 22.6 | n | n
CCOC(=O)N1CCN(S(=O)(=O)c2ccc(C(=O)N(CCCN(C)C)c3nc4ccc(OC)cc4s3)cc2)CC1 | u | n | n | n
Cc1ccc(-c2nn(-c3ccccc3)cc2NC(=O)CCl)cc1 | u | 41 | u | n
O=C(Cc1ccccc1[N+](=O)[O-])N1CCc2ccccc2C1 | n | 15 | 1.2µM | n
O=C(Nc1ccc(N2CCN(C(=O)c3cccs3)CC2)cc1)c1ccc([N+](=O)[O-])o1 | u | n | 9.3µM | n
CC1(c2ccccc2)O[C@@H]2C[C@H]3[C@@H]4CCC5=CC(=O)C=C[C@]5(C)[C@@]4(F)[C@@H](O)C[C@]3(C)[C@]2(C(=O)CO)O1 (stereo partly drawn) | 0.828µM | n | 1.85µM | n
Cc1ccc(OCC(=O)N2CCN(C(=O)c3ccc([N+](=O)[O-])cc3)CC2)cc1 | n | n | n | n
COc1cc(CNCc2cccc(OC)c2OC)cc(OC)c1 | n | n | n | x
Cc1nc2c(cc1N)nc(C)n2Cc1ccccc1 | n | n | 2.62µM | n
SMILES | Pf growth 48h | CHX counter | Pf growth 96h | Shiga toxin inh
CCC(=O)Nc1ccc(N2CCN(C(=O)c3cccs3)CC2)cc1 | n | n | n | n
C=C(C)COc1ccc2c(C)c(C)c(=O)oc2c1OCC(=C)C | 11.7µM | n | n | n
COc1ccccc1CNCc1ccc(OC)c(OC)c1OC | n | n | 10µM | n
COCCNC(=O)COc1ccc(C)cc1C(=O)c1cc(C#N)c(=O)n(C2CC2)c1 | n | n | n | n
CCCCn1c2c(c(=O)n(C)c1=O)C(c1ccc(OC)cc1)N1CCCCCC1=N2 (stereo not drawn) | u | n | 7.4µM | n
COc1ccc(-n2nc3c(c2NC(=O)c2ccc(Br)o2)CS(=O)(=O)C3)cc1 | n | n | u | n
CC(C)(C)NC(=O)NC(=O)C[n+]1ccc(Cc2ccc([N+](=O)[O-])cc2)cc1 | 9.3µM | n | u | n
Cn1nnnc1SCC(=O)Nc1ccccc1-c1ccccc1 | n | n | u | n
Cc1ccc(O)c(C(=O)c2cnc(/N=C(\N)N(C)C)nc2)c1 | n | n | n | n
COc1ccccc1OCCNS(=O)(=O)c1ccc2oc3ccccc3c2c1 | n | n | 10.4µM | n
COCC(=O)n1nc(-c2ccc(Cl)cc2)nc1NCc1ccc(F)cc1 | x | 38 | 2.9µM | 48
CC(=O)Nc1cccc2c1C(=O)N(c1ccccc1OC(C)=O)C2=O | n | n | n | n
O=C(O)c1cc2c(cc1NC(=O)C1CCCC1)OCCO2 | n | x | n | x
CC(C)CC1c2[nH]c3ccccc3c2CCN1C(=O)CCC(=O)N(C)C (stereo not drawn) | n | n | 6.6µM | 44
Cc1ccc(C2(c3noc(CN4C[C@@H](C)O[C@@H](C)C4)n3)CCCC2)cc1 | 11.7µM | n | 11.7µM | n
CNc1c(NC(=O)C2CCC(C)CC2)c(=O)oc2ccccc12 (stereo not drawn) | n | n | n | n
CCN(CCCCCN(C)C)Cc1cc2ccccc2o1 | 10.4µM | n | 5.22µM | n
COC(=O)N1C(=O)[C@](CC(C)C)(c2ccccc2)N1C(=O)OC | n | 15 | n | n
CCc1ccc(C(=O)NNc2ccc(F)cc2F)cc1 | n | n | n | n
Cc1cc(C(=O)CN2C(=O)C(=O)N(Cc3ccccc3)C2=O)c(C)n1-c1ccc2c(c1)OCCO2 | u | n | n[5.75 µM] | n
CCOc1ccc(NC(=S)N2CCC(NC(=O)C3CCCCC3)CC2)cc1 | n | n | n | n
O=C(CC(CC(=O)c1ccc(Br)cc1)c1cccnc1)c1ccc(Br)cc1 | n | n | n | n
C#CCOC(=O)Nc1cc(C)n(-c2ccccc2)n1 | n | n | n | n
Oc1ccc(C23CC4CC(CC(C4)C2)C3)cc1O | 5.2µM | n | 7.4µM | n
COc1ccc(/C=N/NC(=O)c2ccn[nH]2)cc1COc1ccc(F)cc1 | u | 21 | n | n
SMILES | Pf growth 48h | CHX counter | Pf growth 96h | Shiga toxin inh
O=C(c1ccc(CS(=O)c2cccc(Cl)c2)o1)N1CCOCC1 (stereo not drawn) | n | n | u | n
C/C(=N/NC(=O)CNC(=O)c1ccccn1)c1ccccc1 | n | n | n | n
COc1ccc(CNC(=O)c2cc3ccccc3o2)cc1OC | n | n | 13µM | x
Cc1cccc(C(=O)Nc2c(C(=O)N(C)C)cnn2-c2ccccc2)c1 | n | n | n | n
O=C(NCc1cnn(-c2ccc(F)cc2)c1)C1CCC(=O)N(C2CC2)C1 (stereo not drawn) | n | n | n | n
O=C(O)c1cc(NC(=S)NC(=O)C(c2ccccc2)c2ccccc2)ccc1Cl | u | n | u | n
COc1ccc(S(=O)(=O)N/N=C(/C)c2ccncc2)c(OC)c1 | n | n | n | n
CCOc1cc(C(=O)NCc2ccc(-c3nc4ccccc4o3)cc2)cc(OCC)c1OCC | n | n | n | n
CCOc1ccc(NC(=O)CN(C)C(=O)C(C)N2C(=O)c3ccccc3C2=O)cc1OCC (stereo not drawn) | n | x | n | x
CCc1ccc(C(=O)Nn2cnc3ccccc3c2=O)cc1 | n | 53.6 | n | 109.0
Cc1nc(NC(=O)c2ccccc2)nc2cc3c(cc12)OCO3 | n | 46 | n | 92
CCNC(=S)NNC(=O)c1cc(-c2cccnc2)nc2ccccc12 | n | n | n | n
O=C(CCNC(=O)c1ccccc1Cl)Nc1ccc(Cl)c(C(F)(F)F)c1 | n | n | u | n
Cc1ccccc1NCC(=O)c1ccc(Br)cc1 | n | n | n | n
CC(Sc1nnnn1-c1ccccc1)C(=O)Nc1ccc(N2CCN(C)CC2)cc1 (stereo not drawn) | n | n | n | n
CC(=O)c1cccc(NC(=O)C2C3C=CC(C3=C(c3ccccc3)c3ccccc3)C2C(=O)O)c1 (stereo not drawn) | n | 11 | u | n
